Source: PubChem BioAssay
DAX1 inh-1 – DAX1 (NR0B1) inhibition, primary screen; HEK293T StAR-luciferase reporter, SF-1/DAX-1 repression relief; inhibition, % at 6.8 µM; actives 1.1% (n = 370,000);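 active means inhibition above the mean over all tested compounds plus 3 SD, cut at about 3.6% in these data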;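 further: higher inhibition means more luminescence from relief of DAX-1 repression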
SMARCA2 activ – SMARCA2 function activation, primary screen. AID 652017. MG213 cells, MMTV-luciferase reporter, dexamethasone, overnight. actives 1% (n = 370,000). activation, % at 9.1 µM; in the data active means activation above about 7.8%
ssDAF-12 act – S. stercoralis DAF-12 activation, primary screen. AID 652126. HEK293 ssDAF-12/GRIP1 lit1-tk-luc reporter, luminescence; % of 3 µM dafachronic acid response. actives 1% (n = 370,000). activation, % at 6.8 µM;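 active means activation above the mean over all tested compounds plus 3 SD, cut at about 0.9% in these data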
hcDAF12 agonist – activates DAF-12 receptor from parasite H. contortus; AID 652067; actives 1.4% (n = 370,000); activation, % at 6.8 µM; HEK293 hcDAF-12 lit1-tk-luc reporter, luminescence; 0% DMSO, 100% Δ7-dafachronic acid;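 active means activation above the mean of all tested compounds plus 3 SD, cut at about 5.5% in these data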
DAX1 inh-2 – inhibits human nuclear receptor DAX1; P51843; HEK293 Gal4-DAX1 luciferase reporter, luminescence; inhibition, % at 6.75 µM; actives 0.99% (n = 340,000); AID 504766;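 active means inhibition above the mean over all tested compounds plus 3 SD, cut at about 4.2% in these data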;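 further: inhibition shows as a rise in luminescence from relieved DAX1 repression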
hgDAF-12 ag – activates the H. glycines DAF-12 receptor ligand-binding domain. HEK293 GAL4-hgDAF12 UAS-luciferase reporter, agonist luminescence; normalized to butyrate control. activation, % at 6.8 µM. actives 1.8% (n = 370,000). AID 687014;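 active means activation above a cutoff set at the mean of all screened compounds plus 3 SD, cut at about 10% in these data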
hgDAF12 conf – hgDAF-12 agonism, confirmation assay | HEK293 GAL4-hgDAF12 luciferase reporter, agonist mode; percent of butyrate response | AID 743050 | shares compounds with hgDAF-12 ag | actives 80% (n = 3,300) | activation, % at 6.8 µM;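 active means mean activation over triplicate wells above the hit cutoff derived from the earlier primary screen, cut at about 11% in these data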
LXRb DAF12 ctr – counter-screen for DAF-12 agonists: agonists of human LXR-beta; shares compounds with hgDAF-12 ag; HEK293 Gal4-LXR luciferase reporter, 24 h; activation, % at 6.8 µM; 3,300 tested, under 10 active;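 active means mean activation of the triplicate above a set limit carried over from the primary screen, none filed active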
Target sequence (P55055 whole entry, looked up, the tested form may be a part): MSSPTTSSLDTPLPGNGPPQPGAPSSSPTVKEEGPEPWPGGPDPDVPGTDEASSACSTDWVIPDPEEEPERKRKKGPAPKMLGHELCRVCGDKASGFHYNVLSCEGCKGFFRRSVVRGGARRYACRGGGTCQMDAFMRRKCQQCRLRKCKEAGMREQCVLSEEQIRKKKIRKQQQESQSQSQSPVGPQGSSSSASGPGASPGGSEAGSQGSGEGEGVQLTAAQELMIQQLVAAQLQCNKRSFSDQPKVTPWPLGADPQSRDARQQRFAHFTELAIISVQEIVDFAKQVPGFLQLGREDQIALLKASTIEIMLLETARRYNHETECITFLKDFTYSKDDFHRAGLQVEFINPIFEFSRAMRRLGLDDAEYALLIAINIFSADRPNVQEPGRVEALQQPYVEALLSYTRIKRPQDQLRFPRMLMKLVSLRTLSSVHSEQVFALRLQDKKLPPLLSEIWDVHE
Each line names hits and unclear results; the compound was inactive in the other large screens (follow-up assays come after a bar, where shown). Most compounds without a hit are left out; they make up all but 4.8% or so of the library.

Cc1ccccc1/C=N\NC(=O)c1csnn1	hgDAF-12 ag 14.5 | hgDAF12 conf inactive | LXRb DAF12 ctr inactive
Cc1ccc(C(=O)OCC(=O)NCc2cccs2)c(C)c1	hgDAF-12 ag 14 | hgDAF12 conf inactive | LXRb DAF12 ctr inactive
Cc1cccc(OCC(=O)NCCNC(=O)c2cnccn2)c1	none
O=C(O)CC1=C(Nc2ccccc2)C(=O)N(c2ccccc2)C1c1ccc(F)cc1 (stereo not given)	hgDAF-12 ag 18.3 | hgDAF12 conf 10.9 | LXRb DAF12 ctr inactive
CCn1c(-c2ccc(N(C)C)cc2)nc2ccccc21	none
CN1CC(=O)N2[C@H](c3ccc4c(c3)OCO4)c3[nH]c4ccccc4c3C[C@@H]2C1=O	hgDAF-12 ag 49 | hgDAF12 conf inactive | LXRb DAF12 ctr inactive
S=C(NCCc1ccc(Cl)cc1)NC1CCCC1	none
CN1CCN(/C=N/c2sc3c(c2C#N)CCCCC3)CC1	hcDAF12 agonist 6.4, DAX1 inh-2 6.8, hgDAF-12 ag 19 | hgDAF12 conf 19 | LXRb DAF12 ctr inactive
Cc1cc(C)n2cc(COc3ccccc3)nc2n1	none
O=C(COc1ccc(Cl)cc1Cl)Nc1cccnc1	hgDAF-12 ag 15 | hgDAF12 conf 14 | LXRb DAF12 ctr inactive
Cc1sc2cc(-c3cccc([N+](=O)[O-])c3)c(-c3cccc([N+](=O)[O-])c3)c[n+]2c1C	none
Cc1ccc(NC(=O)c2ccc(-n3cncn3)c([N+](=O)[O-])c2)cc1	none
O=C(/C=C/c1ccnc2ccccc12)c1cccs1	hgDAF-12 ag 14 | hgDAF12 conf 15 | LXRb DAF12 ctr inactive
COc1ccc(-c2[nH]c(-c3cccc(OC)c3)nc2SCC(=O)NC2CCCC2)cc1	none
Cc1c(C(=O)NCC2CCCO2)oc2ccc3c(c12)C(=O)CC(C)(C)O3 (stereo not given)	hgDAF-12 ag 17 | hgDAF12 conf 12 | LXRb DAF12 ctr inactive
O=C(C1CCC(CNc2c(N3CCCCC3)c(=O)c2=O)CC1)N1CCN(c2ccccn2)CC1 (stereo not given)	none
CC(=O)Nc1ccc(NC(=S)NC(=O)C2CC2)cc1	none
COc1cc(/C=N/Nc2ccc(C(F)(F)F)cn2)ccc1O	none
O=C(Nc1nc2n(n1)C(c1ccccc1)CC(c1ccc(Cl)cc1)N2)c1ccco1 (stereo not given)	none
O=C(CN1CCN(C(=O)c2cc(C3CC3)nn2-c2ccccc2)CC1)Nc1ccc(F)cc1	hgDAF-12 ag 14.8 | hgDAF12 conf inactive | LXRb DAF12 ctr inactive
Cc1ccc(Nc2nc(CSc3nnc(-c4ccccc4)n3C)cs2)cc1	hgDAF-12 ag 14 | hgDAF12 conf 12 | LXRb DAF12 ctr inactive
O=C(NC(=S)Nc1ccc(F)cc1)c1ccc2c(c1)OCCO2	DAX1 inh-1 3.7, hgDAF-12 ag 17 | hgDAF12 conf 11 | LXRb DAF12 ctr inactive
CC1=NN(C(N)=S)C(=O)C1N=Nc1ccccc1 (stereo not given)	none
COc1ccc(NC(=O)c2cc(-c3ccncc3)nc3ccccc23)c(OC)c1	none
N#C/C(=C\c1ccc(OCc2cccc(C(=O)O)c2)cc1)C(=O)NCc1ccco1	DAX1 inh-1 3.8, hgDAF-12 ag 15 | hgDAF12 conf 18 | LXRb DAF12 ctr inactive
Cc1ccc2c(c1)N(C(=O)CCC(=O)N1CCOCC1)CC(C)O2 (stereo not given)	none
CCc1cc2cc(C(=O)Nc3ccccc3F)sc2s1	hcDAF12 agonist 6.4, hgDAF-12 ag 15 | hgDAF12 conf 18 | LXRb DAF12 ctr inactive
C#CCNC(=O)C[C@H]1C[C@@]2(C(=O)OC)C(=C[C@H](C(C)C)O[C@@H]2C2CC2)N(CCCCCCCC)C1=O	hgDAF-12 ag 13.6 (no result: DAX1 inh-2) | hgDAF12 conf inactive | LXRb DAF12 ctr inactive
C/C(=N/Nc1ccccc1[N+](=O)[O-])c1ccc(C)c([N+](=O)[O-])c1	none
COc1ccc(-n2c(=O)c3c4c(sc3n(CC(=O)NCc3ccco3)c2=O)CCC4)c(OC)c1	none (no result: DAX1 inh-1, SMARCA2 activ, ssDAF-12 act, hcDAF12 agonist, hgDAF-12 ag)
CCc1noc(C)c1C(=O)N1CCCC(C(=O)c2ccc(OC)c(F)c2)C1 (stereo not given)	none
O=C(N/N=C/c1ccc(Br)o1)c1ccc2c(c1)OCCO2	hgDAF-12 ag 16 | hgDAF12 conf 11 | LXRb DAF12 ctr inactive
O=C(CNC(=O)[C@@H]1Cc2ccccc2CN1)Nc1ccc2c(c1)OCCO2	none
O=C(C1=C[C@H](c2ccc(C(F)(F)F)cc2)C[C@H](OCc2ccc(CO)cc2)O1)N1CCOCC1	none
CN1CCSc2ccc(C(=O)Nc3ccc(Cl)cc3)cc21	DAX1 inh-2 7.0, hgDAF-12 ag 18 | hgDAF12 conf 17 | LXRb DAF12 ctr inactive
Cc1csc(NC(=O)CSc2nsc(SCC(=O)Nc3nc(C)cs3)c2C#N)n1	hgDAF-12 ag 18 | hgDAF12 conf 15 | LXRb DAF12 ctr inactive
O=C(Nc1nccs1)c1cccc(N2C(=O)C3C4C=CC(C4)C3C2=O)c1 (stereo not given)	none
N#Cc1ccc(Nc2nc(-c3ccccc3)cs2)cc1	hgDAF-12 ag 18 (no result: DAX1 inh-2) | hgDAF12 conf 16 | LXRb DAF12 ctr inactive
COc1ccc(CSc2nnnn2-c2ccc(C(N)=O)cc2)cc1[N+](=O)[O-]	none
COc1ccc2nc(NC(=O)c3cccnc3SC)sc2c1	hgDAF-12 ag 17 | hgDAF12 conf 14 | LXRb DAF12 ctr inactive
COc1ccc(C(=O)NCCSC2CCCCC2)cc1	hgDAF-12 ag 16 | hgDAF12 conf 11 | LXRb DAF12 ctr inactive
COc1ccc(C(=O)Nc2nc3cc4c(cc3s2)OCO4)c(OC)c1	hgDAF-12 ag 17 | hgDAF12 conf 17 | LXRb DAF12 ctr inactive
C=CCn1c(CCNC(=O)C(C)(C)C)nc2ccccc21	none
COc1ccccc1CN1CC(C(=O)NCCc2ccc(Cl)cc2)CC1=O (stereo not given)	none
CC1(C)C2CCC1(C)C(OC(=O)CNc1ccccc1)C2 (stereo not given)	none
Cc1ccccc1/C=N/NC(=O)Cn1nnc(N)n1	none
OC[C@H]1O[C@@H](c2nc3ccc(-c4nc(-c5ccc(Br)cc5)no4)cc3[nH]2)C[C@@H]1O	DAX1 inh-1 4.4, hgDAF-12 ag 14 (no result: DAX1 inh-2) | hgDAF12 conf inactive | LXRb DAF12 ctr inactive
COc1ccccc1Cn1c(=S)[nH]c2cc(C(=O)NCC(OC)OC)ccc2c1=O	none
Cc1ccc(OCCCC(=O)Nc2cc(Cl)ccc2-n2cncn2)cc1	none
COc1cc2c(=O)[nH]c3cc([N+](=O)[O-])ccc3c2cc1[N+](=O)[O-]	none
O=Cc1nc(-c2ccc(Cl)cc2)n2ccccc12	none
Nc1c(Cl)ncnc1N/N=C/c1cccc(O)c1	none
